# Laboratory results published in PubChem BioAssay (EPA / NIEHS).
# Inconclusive results are not listed. Activity calls are given as the source filed them. How the source made its calls: active means hit-call score of the fitted dose curve at least 0.9, where 1 is the maximum; inconclusive means response in the unintended direction; inactive means score below 0.9.
# Assays:
# THRB (gene 7068) [1] = biological target: THRB (gene 7068) (UniProt P10828); experiment: TOX21_TRB_BLA_Antagonist_Followup_ratio: Tox21 Thyroid Hormone Receptor beta Antagonism Beta-lactamase (BLA) Follow-Up Assay, Ratio (AID 2283958)
# Chain of THRB (gene 7068) (P10828 whole entry, looked up, the tested form may be a part): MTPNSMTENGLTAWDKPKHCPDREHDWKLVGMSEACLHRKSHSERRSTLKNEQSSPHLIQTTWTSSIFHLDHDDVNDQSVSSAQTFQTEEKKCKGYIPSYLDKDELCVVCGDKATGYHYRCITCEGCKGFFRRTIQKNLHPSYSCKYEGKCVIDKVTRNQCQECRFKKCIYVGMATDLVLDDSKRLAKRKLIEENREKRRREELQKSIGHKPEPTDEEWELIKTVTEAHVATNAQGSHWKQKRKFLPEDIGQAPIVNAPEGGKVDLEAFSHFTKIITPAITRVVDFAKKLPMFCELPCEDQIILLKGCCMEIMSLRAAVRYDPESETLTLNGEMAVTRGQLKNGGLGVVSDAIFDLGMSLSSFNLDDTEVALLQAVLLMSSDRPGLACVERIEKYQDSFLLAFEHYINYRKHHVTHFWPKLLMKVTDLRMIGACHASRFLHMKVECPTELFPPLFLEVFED
# In short: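 Beta-lactamase reporter ratio (460/530 nm, CCF4-AM substrate, 2 h room temperature) was read in TRb-bla HEK293T cells after 18 h compound treatment (11 concentrations, triplicate) at 37C in 2% charcoal-stripped FBS medium. Loss of signal fitted against DMSO.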
# [2] = TOX21_TRB_BLA_Antagonist_Followup_viability: Viability Assessment in the Tox21 Thyroid Hormone Receptor beta Antagonism Beta-lactamase (BLA) Follow-Up Assay (AID 2283961)
# From the text: The GeneBLAzer TRb-UAS-bla HEK293T assay kit for human TRb (ThermoFisherScientific Catalog No. K1684) was used as a secondary assay for specificity (TRb-bla).This assay contained the ligand-binding domain (LBD) of the human TRb fused to the DNA-binding domain of GAL4 stably integrated in the GeneBLAzer UAS-bla HEK293Tcell line. The reporter gene, b-lactamase, is under the transcriptional control of a UAS that binds the GAL4 DNA-binding domain. A cell viability assay was run in parallel for these cells as well using the CellTiter-Glo viability assay kit.TOX21_TRB_BLA_Antagonist_Followup_viability is a component of the TOX21_TRB_BLA_Antagonist_Followup assay. This component measures cell viability using the CellTiter-Glo Luciferase-coupled ATP quantitation.TOX21_TRB_BLA_Antagonist_Followup_viability used a type of viability reporter where loss-of-signal activity can be used to understand changes in the cell viability. Furthermore, this assay endpoint can be referred to as a secondary readout, because this assay has produced multiple assay endpoints where this one serves a viability function. To generalize the intended target to other relatable targets, this assay endpoint is annotated to the cell cycle intended target family, where the subfamily is cytotoxicity. […]
# THRB (gene 7068) [3] = biological target: THRB (gene 7068) (UniProt P10828); experiment: TOX21_TRB_COA_Antagonist_Followup_ratio: Tox21 Thyroid Hormone Receptor beta Antagonism through Coactivator Recruitment Follow-Up Assay, Ratio (AID 2283967)
# In short: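 Coactivator (SRC-2) recruitment to purified GST-TRβ ligand-binding domain is monitored by terbium-to-fluorescein energy transfer, emission ratio 520:495 nm. DMSO wells define 0% and T3 wells 100% activity.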
# [4] = biological target: Retinoic acid receptor RXR-alpha (Homo sapiens) (UniProt P19793); experiment: TOX21_TR_RXR_BLA_Antagonist_Followup_ratio: Tox21 Thyroid Hormone Receptor beta Retinoid X Receptor alpha (RXRa) Antagonism Beta-lactamase (BLA) Follow-Up Assay, Ratio (AID 2283972)
# Chain of Retinoic acid receptor RXR-alpha (Homo sapiens) (P19793 whole entry, looked up): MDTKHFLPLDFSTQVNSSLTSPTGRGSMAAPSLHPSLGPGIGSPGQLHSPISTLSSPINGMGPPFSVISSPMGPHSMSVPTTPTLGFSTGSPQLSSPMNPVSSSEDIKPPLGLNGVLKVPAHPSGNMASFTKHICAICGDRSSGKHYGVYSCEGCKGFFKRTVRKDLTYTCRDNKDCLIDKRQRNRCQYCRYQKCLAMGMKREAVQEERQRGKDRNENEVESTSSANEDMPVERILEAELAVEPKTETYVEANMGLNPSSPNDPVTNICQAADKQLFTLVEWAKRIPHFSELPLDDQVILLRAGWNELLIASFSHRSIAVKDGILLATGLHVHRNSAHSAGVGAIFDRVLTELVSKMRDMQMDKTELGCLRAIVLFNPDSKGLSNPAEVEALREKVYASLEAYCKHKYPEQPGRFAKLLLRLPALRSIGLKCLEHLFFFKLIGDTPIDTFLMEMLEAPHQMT
# In short: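 HEK293T RXRa-bla, 2% charcoal-stripped FBS medium, 16 h compound exposure at 37C, qHTS 11 conc x3. CCF4 FRET ratio ch2/ch1 (460:530), DMSO = baseline, loss-of-signal fit.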
# [5] = TOX21_TR_RXR_BLA_Antagonist_Followup_viability: Viability Assessment in the Tox21 Thyroid Hormone Receptor beta Retinoid X Receptor alpha (RXRa) Antagonism Beta-lactamase (BLA) Follow-Up Assay (AID 2283979)
# In short: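 RXRa-UAS-bla HEK293T cells seeded 2,500/well in phenol red-free DMEM with 2% charcoal-stripped FBS, attached 5 h, then exposed to compounds at 11 concentrations in triplicate for 16 h at 37C/5% CO2. Viability read by CellTiter-Glo ATP luminescence; bidirectional fit versus DMSO.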
compound,measurement,setting,value
CC1(c2ccc(Oc3ccccc3)cc2)OC(=O)N(Nc2ccccc2)C1=O (stereo not given),outcome,THRB (gene 7068) [1],inactive
same,AC50,[2],22 µM (active)
same,outcome,THRB (gene 7068) [3],inactive
same,AC50,[4],28.9 µM (active)
same,AC50,[5],38.5 µM (active)
